The results in this text go back to the supplement of paper PMC11417369.

± gives the standard deviation of the averaged measurements. Whole data set: some 25,000 sequences, median “ln(normalized median fluorescence intensity)” near 8.6, cut for the highest 2% near 10. The sample holds the highest values, similar sequences and a random draw of the others, so the mix is not that of the screen.

For the experiment, the system named is PfAP2-EXP AP2 domain (GST-tagged). Kind of experiment: gcPBM binding intensity (ln(normalized median fluorescence intensity)); higher = stronger DNA binding. The method in brief: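 Each value is the highest Masliner-normalised natural-log median intensity across replicate spots of either orientation of a probe. The probes were primer-extended double-stranded 36-bp intergenic genomic sequences on an Agilent 4 × 180k array, alongside negative controls, exposed for 1 h to GST-tagged P. falciparum DNA-binding domains expressed in E. coli. Bound protein was picked up with Alexa488 anti-GST antibody and scanned at 488 nm.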
In the case of “TTATATTTATAAAGGTGTACCTTAAAATGATTTTAC [XGTACX_site3774]”, the “gcPBM binding intensity (ln)” value was found to be 8.19 ± 0.25. Consider “AAAAAAAAAAAAAAAGTGCATATATAAATATTGTAT [GTGCAC_site9459]”, for which the “gcPBM binding intensity (ln)” value was 8.62 ± 0.3. The figure for “AAAATGATGTTAATTACACACATCATCTCATAAACA [CACACA_site3017]” is 8.28 ± 0.4; for “ATTACAAAAAAAAAAAAAAAAAAAAAAAAAAAAAAA [CACACA_negctrl_site448]” it is 7.95 ± 0.33; for “CATATATATATATATTGTACAAGATTGTTTTTTTAT [XGTACX_site3913]” it is 8.76 ± 0.35. As for “AGTTTTTATTAAAACAAAATTTAATTATAACGTTGA [XGTACX_negctrl_site298]”, the “gcPBM binding intensity (ln)” value amounted to 8.08 ± 0.3. Regarding “AAAAAAAAAATATGTACACACATATAAAATACATAA [CACACA_site6869]”, the “gcPBM binding intensity (ln)” value came to 8.56 ± 0.3. The figure for “AATATATATTTGTGTACACATTATATATATATATAT [CACACA_site6103]” is 10 ± 0.35. With “CCCACTAAAAAACACACACACACACCCATATATATA [CACACA_site6140]”, the “gcPBM binding intensity (ln)” value amounted to 8.98 ± 0.31.

As to “AAAATAATGTATATATGTACATATAAATATATATAT [XGTACX_site8081]”, the “gcPBM binding intensity (ln)” value came to 9.32. In the case of “ATAGAAATAAAATAAAATAAAAAAAAAATAATGAAA [CACACA_negctrl_site1565]” it was 8.64 ± 0.43; in that of “TACATATACAGACACACACACACACCCCCACAAAAA [CACACA_site495]”, 9.88 ± 0.52; in that of “TGGAAAATTATTAACACACACATATAAATATATATA [CACACA_site46]”, 8.4 ± 0.45. The figure for TATATATATATATATGTGCACATTTTATTAAAATGT is 10.2 ± 0.34; for TATATACATTTTTATGTGCACATTTTATTTTTAAAT it is 9.15 ± 0.31; for “ACATACATATATATACGTACATATATATTTATATAT [XGTACX_site5799]” it is 8.75 ± 0.34. Turning to “TATAAATATACACCCACACACATATATATATATATA [CACACA_site3745]”, the “gcPBM binding intensity (ln)” value was found to be 10.2 ± 0.4. In the case of “AAAACAAACGGACACACACACATATATATATATATA [CACACA_site5924]” it was 10.1 ± 0.32. As for “AAGATATGAGGGAATACACACATATATATATATATA [CACACA_site1581]”, the “gcPBM binding intensity (ln)” value came to 10.2 ± 0.43. On to “AAATTATATCCCCTTTGTACTTACAGATCTTTATAC [XGTACX_site8163]”, for which the “gcPBM binding intensity (ln)” value worked out at 8.77 ± 0.51.

Take “ACAATAAAATATGGCACACATATATATATATATTTA [CACACA_site3]”: the “gcPBM binding intensity (ln)” value came to 8.43 ± 0.34.

Take “ATATATATATATATATGTACATATTGTATCTTATAC [XGTACX_site5466]”: the “gcPBM binding intensity (ln)” value was 10.2 ± 0.4. For “ATATATGATGTATTTGTGCACATATATATATTATTA [GTGCAC_site9471]”, the “gcPBM binding intensity (ln)” value was found to be 8.75 ± 0.028. The figure for “AAAATCTAGGTATTTATACACACTAAAATAATATAC [CACACA_site623]” is 8.52 ± 0.3; for “GTACAAAAAAAAATAAAATACATATATATATATATA [GTGCAC_negctrl_site364]” it is 10.1 ± 0.41.

For the sequence “TTTTTTTTTTTTGTCACACATATGGAATATATCTAT [CACACA_site5899]”, the “gcPBM binding intensity (ln)” value was determined as 8.54 ± 0.54. The figure for “CACAGTGATATAAAAACACACATGAATTCTAATTTC [CACACA_site6884]” is 8.3 ± 0.21; for “GGTTAGACGAAATATACATGCAATGGAAAATAAGTT [TGCATGCA_site23]” it is 9.42 ± 0.24; for “AGGCACGTGTTATATACACACATAATCAAATAAACT [CACACA_site7852]” it is 8.76 ± 0.56. As to “TATTATTTTAATTATTCACACATTATTATAAAAATT [CACACA_site5538]”, the “gcPBM binding intensity (ln)” value was determined as 8.3 ± 0.33. The figure for “ATTTTATTTTCTCACACACACATATATATATATATA [CACACA_site5781]” is 10.4 ± 0.4; for “TAAAGTGTAAAATTCACACACATATATATATATATA [CACACA_site4883]” it is 10.1 ± 0.36; for “TTTGCCATATGACACACACACATGTAAACCCCCTTT [CACACA_site6873]” it is 9.41 ± 0.45. “TTTTTTTTTTTTTTTTGTACATATTTTAATTTGTTT [XGTACX_site6297]”: the “gcPBM binding intensity (ln)” value turned out to be 8.05 ± 0.4.

For “ACACATAAATGAATAAATAAATAAATATAAATATAA [CACACA_negctrl_site1784]”, the “gcPBM binding intensity (ln)” value is 8.36 ± 0.29. In the case of “CGTATGTGCGGACATGCATGCAATATACAAGAAAAA [TGCATGCA_site145]” it was 10.2 ± 0.28; in that of “TTTTCATTTTTCTTTACACACATATATTTATTTATA [CACACA_site7119]”, 8.94 ± 0.4. In the case of “TATTTTTTCTTAAACACACACATATATATATATAAT [CACACA_site5567]” it was 8.56 ± 0.39.

On to “ATTCTACCACGCGATATACACACTTGTAGACATCTT [CACACA_site188]”, for which the “gcPBM binding intensity (ln)” value stood at 8.97 ± 0.49. The figure for “TTTAATAAATAAATAAATAAAATATATTAAAAACCA [CACACA_negctrl_site80]” is 8.38 ± 0.36; for “TATATATATATATATACATGCATACATATACATACA [TGCATGCA_site897]” it is 10.2 ± 0.5; for “CTCATCCTTACATACACACACATATATTTATTTATA [CACACA_site6202]” it is 8.99 ± 0.39. The figure for “TATACATTTATGTACACACACATATAGGTATATTTA [CACACA_site7408]” is 8.47 ± 0.099; for “GGTATATATTTATAATGTACATATTCATATATATAA [XGTACX_site3291]” it is 8.45 ± 0.39; for “AAAAATAAAATAAAGAAGGAAAATAAAAAAATAAGG [CACACA_negctrl_site1811]” it is 8.79 ± 0.44.
